# Screening results from PubChem.
# Rows were chosen to be rich in hits. Some 27% of all compounds tested hit in one or more screens of this group.
# Cav32 inh: Cav3.2 calcium influx blockers – cell-based, Fluo-4 calcium fluorescence, FDSS, MLSMR library, primary screen; Voltage-dependent T-type calcium channel subunit alpha-1H (Homo sapiens), O95180; Cav3.2-expressing cells; stronger effect = lower value; B-score at 10 µM; 100,000 compounds, 4% hits; AID 449739, 2010;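 active means single-dose well whose peak fluorescence ratio is a statistical outlier from its plate by either plate-standardised score or position-corrected B-score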
# CYP2C9 activ: human CYP2C9 activators, primary screen, biochemical, luminescence; recombinant CYP2C9, luciferin-H conversion; stronger effect = higher value; factor 1 = untreated enzyme, 0 = blocked; activation factor at 5 µM; 96,000 compounds, 1.4% hits; AID 1024, 2008;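 active means activation factor of 2 or more for CYP2C9 at a 5 µM dose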;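 further: 0 = sulfaphenazole-blocked wells and 1 = vehicle-only wells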
# Target sequence (P11712 whole entry, looked up): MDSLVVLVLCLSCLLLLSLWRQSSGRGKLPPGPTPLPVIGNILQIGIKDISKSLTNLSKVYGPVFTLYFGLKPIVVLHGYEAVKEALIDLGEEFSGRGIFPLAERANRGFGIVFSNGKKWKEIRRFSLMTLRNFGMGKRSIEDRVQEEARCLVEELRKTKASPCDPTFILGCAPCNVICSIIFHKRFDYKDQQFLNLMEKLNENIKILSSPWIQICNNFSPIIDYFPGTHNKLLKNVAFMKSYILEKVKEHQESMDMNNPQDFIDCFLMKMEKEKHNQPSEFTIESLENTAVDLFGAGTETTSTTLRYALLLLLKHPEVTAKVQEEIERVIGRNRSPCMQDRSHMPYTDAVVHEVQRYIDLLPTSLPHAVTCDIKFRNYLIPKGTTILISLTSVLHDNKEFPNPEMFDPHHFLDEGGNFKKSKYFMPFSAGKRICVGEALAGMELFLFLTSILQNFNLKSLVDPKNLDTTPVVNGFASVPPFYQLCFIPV
# CYP2C9 inh: blockers of cytochrome P450 2C9 activity – biochemical, luminescence, ADME assay, primary screen. CYP2C9 Supersomes, luciferin-H conversion. inhibition, % at 5 µM. 96,000 compounds, 20% hits. AID 777, 2007;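 active means blocking of liver enzyme CYP2C9 beyond about 50% at 5 µM, limit read from the data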
# CYP2C19 inh: blockers of cytochrome P450 2C19 activity – biochemical, luminescence, ADME assay, primary screen. AID 778, 2007. 96,000 compounds, 21% hits. P33261. CYP2C19 Supersomes, luciferin-H EGE luminescence, 30 min. inhibition, % at 5 µM;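 active means CYP2C19 inhibition above a set limit at 5 µM in the primary screen, cut at about 50% in these data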;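 further: plate controls were negative control wells for no effect and 2.5 mM tranylcypromine positive control for full effect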
# CYP2C19 act: human CYP2C19 activators, primary screen, biochemical, luminescence | Cytochrome P450 2C19 (Homo sapiens), P33261 | activation factor at 5 µM | recombinant CYP2C19, luciferin-H EGE luminescence; stronger effect = higher value; 0 = fully inhibited enzyme, 1 = untreated enzyme | 96,000 tested, under 10 active;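 active means activation factor of at least 2 at 5 µM in the primary screen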;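 further: 0 = wells with 2.5 mM tranylcypromine and 1 = vehicle-only wells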
# Starred values were filed as active, the others as inactive; . = not tested or not shown.
SMILES,Cav32 inh,CYP2C9 activ,CYP2C9 inh,CYP2C19 inh,CYP2C19 act
Cc1ccc(-c2nc3ccccc3c(=O)n2CCCn2ccnc2)cc1,1.3,0.9,7,37,0.6
COc1ccc(-c2cc3ccccc3n2CC(O)CN2CCC(C)CC2)cc1 (stereo not given),-0.95,.,.,.,.
CCC(C(=O)Nc1cnccn1)c1ccccc1 (stereo not given),-0.013,0.8,18,60*,0.4
Cc1ccccc1Cn1c2ccccc2c2cnn(CC(=O)N3CCN(c4ccccc4)CC3)c(=O)c21,-3.6,0.6,37,62*,0.4
COc1cccc(N2CCN(c3c(C#N)c(C(F)(F)F)nn3C)CC2)c1,-0.15,0.1,92*,94*,0.1
O=C(NC(=S)Nc1ccc(N2CCOCC2)c(Cl)c1)C(c1ccccc1)c1ccccc1,-2.8,0.2,76*,10,0.9
CC1CCCCN1CCNC(=O)c1cnn2ccccc12 (stereo not given),-0.017,0.7,28,-9,1.1
COC(=O)[C@H](C)NC(=O)NC(C)CCc1ccccc1 (stereo not given in full),0.39,0.7,34,39,0.6
O=C(Cc1ccccc1)NCCSCc1ccco1,-0.18,1,-2,31,0.7
COc1ccc(C)cc1NC(=O)c1nnn(Cc2cccc(F)c2)c1N,0.64,1.3,-34,-8,1.1
CCn1cc(C(=O)Nc2ccc(-n3cnnn3)c(OC)c2)c(=O)c2ccc(C)nc21,0.94,0.9,13,2,1
Cc1cc(C(C)(C)C)cc(S(=O)(=O)Nc2cccc(C(=O)O)c2)c1C,-0.66,1.1,-5,-8,1.1
COc1ccc(NC(=S)Nc2ccccn2)c(OC)c1,-0.7,0.8,15,33,0.7
Nc1nc(SCC(=O)NCCCN2CCOCC2)nc2sc3c(c12)CCC3,1.3,1.1,-7,5,1
CCCCN(CCCC)c1cc(C)nc(-c2ccccc2O)n1,0.0084,0.8,24,5,1
COc1ccc(NC(=O)c2c(-c3ccccc3Cl)noc2C)c(OC)c1,-0.35,0.5,49,59*,0.4
COc1ccc(C)cc1NC(=O)CN1CCN(CC(=O)Nc2ccccc2F)CC1,.,0.9,12,61*,0.4
Clc1cccc(CSc2nnc([C@@H]3CCCN3)o2)c1,0.47,1.7,-73,94*,0.1
COc1ccc(-c2nnc(SCC(=O)Nc3ccc(C)cc3)n2C)cc1,1.6,0.6,40,29,0.7
COc1cccc(N2C(=O)CC(c3c[nH]c4ccccc34)C2=O)c1 (stereo not given),-0.43,0.7,34,89*,0.1
COc1ccc(C(c2nnnn2C2CCCC2)N2CCC(C)CC2)cc1 (stereo not given),-4.4*,0.3,69*,82*,0.2
Cc1cc(C)cc(OCC(=O)Nc2ccccc2N2CCCCC2)c1,-0.51,0.6,39,-1,1
CCOc1cc(/C=C2\N=C(SCC)SC2=O)cc([N+](=O)[O-])c1OC(C)=O,-0.012,0.3,72*,-8,1.1
Cc1n[nH]c(C)c1S(=O)(=O)N(CC(=O)NC1CCCC1)c1ccc(C(C)C)cc1,-1.3,0.3,75*,61*,0.4
CN(C)S(=O)(=O)Oc1cccc(C(=O)Nc2ccc(Cl)cc2)c1,-2.7,0.3,68*,45,0.6
SMILES,Cav32 inh,CYP2C9 activ,CYP2C9 inh,CYP2C19 inh,CYP2C19 act
CCn1cc(C(=O)OCC(=O)OC2CC(C)CCC2C(C)C)c(=O)c2ccc(C)nc21 (stereo not given),-6.4*,0.5,49,75*,0.3
CC1(C)CC(=O)C2=C(C1)OC(N)=C(C#N)C2CCc1ccccc1 (stereo not given),-0.43,.,.,.,.
CCOC(=O)N1CCN(C(=O)CN(Cc2ccccc2)S(=O)(=O)c2ccc(OC)c(C)c2)CC1,-0.54,0.7,27,64*,0.4
COc1ccc(S(=O)(=O)N2CCC(C(=O)N3CCCCC3)CC2)cc1Cl,0.78,0.8,20,92*,0.1
Cc1cc(C)c(NC(=O)COc2ccccc2C(=O)Nc2ccc3c(c2)oc2ccccc23)c(C)c1,0.048,0,97*,37,0.6
COc1cccc(C(=O)CN2CCN(S(=O)(=O)c3ccc(Br)cc3)CC2)c1,-1.6,1,4,21,0.8
O=S(=O)(c1cccc2ccccc12)N1CCSC1,-0.9,5.2*,-416,38,0.6
CCOC(=O)CC(=O)CSc1nc2ccccc2c(=O)n1-c1ccc(C(=O)N2CCOCC2)cc1,-3.3,0.3,73*,86*,0.1
O=C(CSc1nnc(CNC(=O)c2cccs2)o1)NC1CCCC1,-0.056,.,.,.,.
Cc1ccc(C(=O)CC2(O)C(=O)N(Cc3ccc4c(c3)OCO4)c3ccccc32)cc1 (stereo not given),-7.5*,1.1,-11,54*,0.5
N#C/C(=C1\C(=O)Nc2c(Cl)cc(Cl)cc21)c1nnc2n1CCCCC2,0.067,1,4,-5,1.1
COc1ccc(NC(=O)C2CCCN(S(=O)(=O)c3ccc4c(c3)oc(=O)n4C)C2)cc1OC (stereo not given),0.38,0.7,31,55*,0.5
CC1Cc2ccccc2N1C(=O)CSc1nnc(CNc2ccccc2)o1 (stereo not given),0.85,1,-3,0,1
Cc1sc(NC(=O)C2CC=CCC2C(=O)O)c(C(=O)OC(C)C)c1C (stereo not given),-0.44,0.5,54*,2,1
Cc1cc(C)cc(Oc2ccc(C(F)(F)F)cc2C#N)c1,-0.14,0.5,52*,58*,0.4
Cc1nc2ccccc2c(=O)n1NC(=O)Cc1ccc(Br)cc1,0.15,0.2,85*,40,0.6
CCOC(=O)C1=C(C)n2c(s/c(=C/c3cccc([N+](=O)[O-])c3)c2=O)=NC1c1ccc(O)c(OC)c1 (stereo not given),-1.8,0.3,67*,55*,0.4
CCCN1CCN(C(=O)Cn2cccc2C(=O)c2ccccc2)CC1,1.2,.,.,.,.
CCCNC(=O)c1cc(-c2ccco2)on1,0.1,.,.,.,.
CCOC(=O)c1ccccc1NC(=O)c1cc(S(=O)(=O)N2CCOCC2)ccc1F,1.2,0.4,59*,45,0.5
C#CC(C)(CC)NC(=O)c1cc(OC)c(OC)c(OC)c1 (stereo not given),0.042,1.1,-12,-9,1.1
COc1cc(NC(=O)CCn2c(=O)[nH]c3ccsc3c2=O)cc(OC)c1,1.1,.,.,.,.
O=C(NCc1ccccc1)c1ccc(F)c(S(=O)(=O)N2CCOCC2)c1,1.3,0.8,24,4,1
